Results filed as inconclusive are left out. Where a call stands in place of a potency, no number is given. Active and inactive are the calls of the source. Calls come from the whole dose curve; as a rule, active = well fitted inhibition curve with a large enough effect; inconclusive = small, poorly fitted or top-dose-only effect; inactive = no such curve, though single readings can be large or run the other way.
Assays:
[1] = biological target: N-terminal Xaa-Pro-Lys N-methyltransferase 1 (Homo sapiens) (UniProt Q9BV86); assay: qHTS Assay for Inhibitors of N-terminal methyltransferase 1 (NTMT1): LOPAC validation of the NTMT1 SAHH-coupled ThioGlo3 Assay (AID 1347143); note: nearly all actives have a fitted effect of over 70% in size; note: potency is the fitted concentration of half-maximal effect
How it was run: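 Fluorescence read-out (excitation 340nm, emission 450nm) of SAH-derived thiol, measured via SAHH coupling and ThioGlo3, taken immediately and after a 30 min room-temperature reaction, then normalized to the background read. Enzyme: NTMT1 at 125nM; cofactor SAM 100uM in the added reagent.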

[2] = test system: Zika virus NS2B-NS3 protease (unlinked); assay: Optimization of GU AMC qHTS for Zika virus inhibitors: Unlinked NS2B-NS3 protease assay (AID 1347151); note: nearly all actives have a fitted effect of over 80% in size; note: potency is the fitted concentration of half-maximal effect
How it was run: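 Percent inhibition is derived from the 15-min change in AMC fluorescence, normalized against no-inhibitor and no-enzyme controls, then fitted to a 4-parameter Hill curve. Aprotinin was the intraplate control.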

[3] = biological target: Furin (Homo sapiens) (UniProt P09958); assay: Furin counterscreen qHTS for Zika virus inhibitors (AID 1347149);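 note: purified recombinant full-length human furin enzyme at 5 nM; fluorescence gain from furin cutting a BOC-RVRR-AMC peptide substrate over 15 min; top concentration of the series differs between compounds; nearly all actives have a fitted effect of over 70% in size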
How it was run: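 Fluorogenic cleavage of BOC-RVRR-AMC (2 microM final, Km ~15 µM) was monitored (ex 340, em 450 nm) at 37C after 15 min RT preincubation of 5 nM furin with compounds in HEPES pH 7.0 buffer with CaCl2 and Triton X-100. Percent inhibition was fitted to a 4-parameter Hill curve.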

N-terminal Xaa-Pro-Lys N-methyltransferase 1 (Homo sapiens), sequence (Q9BV86 whole entry, looked up): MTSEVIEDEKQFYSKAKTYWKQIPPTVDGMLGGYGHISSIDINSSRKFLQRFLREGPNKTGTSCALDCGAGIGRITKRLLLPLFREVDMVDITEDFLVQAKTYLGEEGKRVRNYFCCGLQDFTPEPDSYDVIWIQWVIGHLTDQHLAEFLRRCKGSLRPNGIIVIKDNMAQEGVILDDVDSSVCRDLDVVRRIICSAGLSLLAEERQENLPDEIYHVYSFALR
Furin (Homo sapiens), sequence (P09958 whole entry, looked up): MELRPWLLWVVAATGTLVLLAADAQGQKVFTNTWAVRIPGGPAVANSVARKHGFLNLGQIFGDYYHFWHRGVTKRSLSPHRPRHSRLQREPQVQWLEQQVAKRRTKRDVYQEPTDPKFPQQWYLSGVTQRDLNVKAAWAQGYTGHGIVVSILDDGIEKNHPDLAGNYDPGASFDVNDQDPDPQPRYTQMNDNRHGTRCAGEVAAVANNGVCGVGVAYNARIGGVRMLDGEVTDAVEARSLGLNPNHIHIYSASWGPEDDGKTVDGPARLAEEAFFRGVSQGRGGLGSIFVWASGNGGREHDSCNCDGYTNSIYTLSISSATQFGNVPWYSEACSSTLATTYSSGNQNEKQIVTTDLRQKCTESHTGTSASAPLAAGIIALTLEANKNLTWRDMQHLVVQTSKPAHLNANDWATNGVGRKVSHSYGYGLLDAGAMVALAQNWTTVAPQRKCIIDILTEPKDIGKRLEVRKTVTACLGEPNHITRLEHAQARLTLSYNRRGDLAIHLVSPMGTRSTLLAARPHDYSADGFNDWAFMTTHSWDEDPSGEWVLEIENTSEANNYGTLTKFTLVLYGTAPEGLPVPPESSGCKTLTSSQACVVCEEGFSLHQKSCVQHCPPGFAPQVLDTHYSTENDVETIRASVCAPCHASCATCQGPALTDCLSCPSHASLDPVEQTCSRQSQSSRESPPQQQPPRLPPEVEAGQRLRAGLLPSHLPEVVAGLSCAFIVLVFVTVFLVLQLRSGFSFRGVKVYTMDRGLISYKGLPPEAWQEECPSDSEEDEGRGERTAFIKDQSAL

| SMILES | Potency [1] | Potency [2] | Potency [3] |
| --- | --- | --- | --- |
| COc1ccc(OC)c(C(O)C(C)N)c1 (centres undefined) | inactive | inactive | – |
| NC(C(=O)O)c1cc(=O)[nH]o1 (centres undefined) | inactive | inactive | – |
| Clc1cc(I)cc(Cl)c1NC1=NCCN1 | inactive | inactive | – |
| Clc1ccc(N2CC3CCC(C2)N3)nn1 | – | inactive | – |
| C[N+](C)(C)CCOC(=O)CBr | inactive | inactive | – |
| Oc1cc(Cl)c(Cl)cc1Cl | – | – | inactive |
| C=CCN1C[C@@H](C)N([C@H](c2ccc(C(=O)N(CC)CC)cc2)c2cccc(OC)c2)C[C@@H]1C | inactive | inactive | – |
| C[C@@H]1[C@@H]2Cc3ccc(O)cc3[C@@]1(C)CCN2CC1CC1 | – | inactive | inactive |
| CCCN(CCC)C1CCc2cccc(O)c2C1 (centres undefined) | inactive | inactive | – |
| COc1ccc2c(c1O)-c1cccc3c1[C@@H](C2)N(C)CC3 | 56.2 µM (active) | 29.9 µM (active) | – |
| CCS(=O)(=O)Nc1cccc(C(=C2CCCCC2)c2cnc[nH]2)c1 | inactive | inactive | – |
| NNC(=O)c1ccc(O)cc1 | inactive | inactive | – |
| Cc1[nH]c2ccc(O)cc2c1CCN | – | inactive | – |
| CC(Cc1ccc(OCC(=O)O)cc1)NCC(O)c1cccc(Cl)c1 (centres undefined) | inactive | inactive | – |
| CC(C)(C)OC(=O)NC1[C@H]2CNC[C@@H]12 (some centres undefined) | inactive | inactive | – |
| CCCn1c(=O)c2[nH]c(C3CCCC3)nc2n(CCCOC(=O)c2ccc(S(=O)(=O)F)cc2)c1=O | inactive | inactive | – |
| O=C(NC1CN2CCC1CC2)c1cc2ccoc2cn1 (centres undefined) | inactive | inactive | – |
| Cc1sc2ccccc2c1CC1=NCCN1 | 79.4 µM (active) | 26.7 µM (active) | – |
| CN1CCC(c2c[nH]c3ccc(O)cc23)CC1 | – | inactive | – |
| CC12NC(Cc3ccccc31)c1ccccc12 (centres undefined) | inactive | inactive | – |
| O=[N+]([O-])/C=C/c1ccc2c(c1)OCO2 | 39.8 µM (active) | inactive | – |
| c1ccc2cc(CC3=NCCN3)ccc2c1 | inactive | inactive | – |
| NC(CCCCCP(=O)(O)O)C(=O)O (centres undefined) | inactive | inactive | – |
| NNC(N)=O | inactive | inactive | – |

Source: PubChem BioAssay (NCATS)
